Only a sample is shown.
CYP2C9 inh: blockers of cytochrome P450 2C9 activity – biochemical, luminescence, ADME assay, primary screen | P11712 | CYP2C9 Supersomes, luciferin-H conversion | inhibition, % at 5 µM | actives 20% (n = 96,000) | AID 777, 2007;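 active means blocking of liver enzyme CYP2C9 beyond about 50% at 5 µM, limit read from the data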
CD11b adhes enh: enhancers of CD11b/CD18 adhesion to fibrinogen, primary screen, K562 cells, luminescence. Integrin beta-2 (Homo sapiens) + Integrin alpha-M (Homo sapiens), P05107+P11215. ATPlite luminescence. activation, % at 10 µM. actives 0.07% (n = 93,000). AID 1499, 2009;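 active means 10 µM primary screen giving 50% or more activity, confirmed by 40% or more on retest at that dose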
Target sequence (P05107 whole entry, looked up, other chains not shown): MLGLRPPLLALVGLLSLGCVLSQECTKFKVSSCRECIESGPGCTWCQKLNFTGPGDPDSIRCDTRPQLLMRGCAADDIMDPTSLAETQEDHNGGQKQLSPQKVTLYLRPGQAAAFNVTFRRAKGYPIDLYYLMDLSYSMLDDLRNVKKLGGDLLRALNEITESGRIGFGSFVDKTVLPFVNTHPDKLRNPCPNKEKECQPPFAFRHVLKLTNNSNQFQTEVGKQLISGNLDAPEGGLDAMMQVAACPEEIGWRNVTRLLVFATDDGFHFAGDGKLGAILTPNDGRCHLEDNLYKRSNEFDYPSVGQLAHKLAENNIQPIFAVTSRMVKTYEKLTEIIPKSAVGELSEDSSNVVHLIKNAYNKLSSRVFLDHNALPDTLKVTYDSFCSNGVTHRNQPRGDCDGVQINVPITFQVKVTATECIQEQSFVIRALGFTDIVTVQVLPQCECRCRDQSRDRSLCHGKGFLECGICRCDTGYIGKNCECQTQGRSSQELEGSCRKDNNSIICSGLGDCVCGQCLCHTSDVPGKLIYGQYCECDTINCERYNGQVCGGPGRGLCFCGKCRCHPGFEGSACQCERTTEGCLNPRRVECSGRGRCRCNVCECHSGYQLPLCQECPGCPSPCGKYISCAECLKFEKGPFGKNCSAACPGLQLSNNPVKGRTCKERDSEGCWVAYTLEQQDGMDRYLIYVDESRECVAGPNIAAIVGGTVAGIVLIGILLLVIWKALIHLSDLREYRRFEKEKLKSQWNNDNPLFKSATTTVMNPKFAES
Mac1 fbg inh: inhibitors of CD11b/CD18 adhesion to fibrinogen, primary screen, K562 cells, luminescence | actives 0.54% (n = 93,000) | Integrin beta-2 (Homo sapiens) + Integrin alpha-M (Homo sapiens), P05107+P11215 | ATPlite luminescence; Mn2+ added to activate the integrin | inhibition, % at 10 µM;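 active means primary inhibition of 50% or more at 10 µM, then 40% or more on retest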
CYP2C9 activ: human CYP2C9 activators, primary screen, biochemical, luminescence; activation factor at 5 µM; AID 1024, 2008; actives 1.4% (n = 96,000); Cytochrome P450 2C9 (Homo sapiens), P11712; recombinant CYP2C9, luciferin-H conversion; hits give high values; factor 1 = untreated enzyme, 0 = blocked;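 active means activation factor of 2 or more for CYP2C9 at a 5 µM dose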;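 further: 0 = sulfaphenazole-blocked wells and 1 = vehicle-only wells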
CYP2C19 inhib: blockers of cytochrome P450 2C19 activity – biochemical, luminescence, ADME assay, primary screen | CYP2C19 Supersomes, luciferin-H EGE luminescence, 30 min | P33261 | actives 21% (n = 96,000) | inhibition, % at 5 µM;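 active means CYP2C19 inhibition above a set limit at 5 µM in the primary screen, cut at about 50% in these data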;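 further: plate controls were negative control wells for no effect and 2.5 mM tranylcypromine positive control for full effect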
CYP2C19 act: human CYP2C19 activators, primary screen, biochemical, luminescence. recombinant CYP2C19, luciferin-H EGE luminescence; hits give high values; 0 = fully inhibited enzyme, 1 = untreated enzyme. activation factor at 5 µM. 96,000 tested, under 10 active;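 active means activation factor of at least 2 at 5 µM in the primary screen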;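 further: 0 = wells with 2.5 mM tranylcypromine and 1 = vehicle-only wells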
Numbers without * were called inactive.

For C/C(=N/NC(=O)CNC(=O)COc1ccccc1)c1ccco1 the results were CD11b adhes enh 7 and Mac1 fbg inh -3.
For Nc1nc(SCC(=O)NCc2ccccc2)n[nH]1 the results were CYP2C9 inh -12, CD11b adhes enh -1, Mac1 fbg inh -9, CYP2C9 activ 1.1, CYP2C19 inhib -5 and CYP2C19 act 1.1.
For Cn1c(=O)oc2cc(S(=O)(=O)N3CCN(Cc4ccc5c(c4)OCO5)CC3)ccc21 the results were CYP2C9 inh 30, CYP2C9 activ 0.7, CYP2C19 inhib 25 and CYP2C19 act 0.7.
Screening CCCN(CCC)CCNC(=O)CS(=O)Cc1nc(-c2ccc(C)cc2)oc1C (stereo unspecified) returned CYP2C9 inh 17, CYP2C9 activ 0.8, CYP2C19 inhib 3 and CYP2C19 act 1.
For Cc1c(C(=O)N2CCN(S(C)(=O)=O)CC2)oc2ccccc12 the results were CYP2C9 inh 1, CD11b adhes enh 0, Mac1 fbg inh -21, CYP2C9 activ 1, CYP2C19 inhib 91* and CYP2C19 act 0.1.
Screening O=C(c1ccc(NC2=NC3CS(=O)(=O)CC3S2)cc1)N1CCc2ccccc2C1 (stereo unspecified) returned CYP2C9 inh -1, CD11b adhes enh -7, Mac1 fbg inh -11, CYP2C9 activ 1, CYP2C19 inhib 4 and CYP2C19 act 1.
CCCCOCCCNC(=O)c1ccc(OCC)cc1 was read as CYP2C9 inh 5, CD11b adhes enh -3, Mac1 fbg inh -2, CYP2C9 activ 0.9, CYP2C19 inhib 14 and CYP2C19 act 0.9.
`Cc1cccc(N(CC(=O)N/N=C/c2ccc(OCC(=O)NCc3ccco3)cc2)S(C)(=O)=O)c1C` gave CYP2C9 inh 96*, CD11b adhes enh 0, Mac1 fbg inh -23, CYP2C9 activ 0, CYP2C19 inhib 77* and CYP2C19 act 0.2.
Screening Cc1nnc(SCC(=O)Nc2cccc(C(F)(F)F)c2)[nH]c1=O returned CYP2C9 inh 22, CD11b adhes enh -7, Mac1 fbg inh -1, CYP2C9 activ 0.8, CYP2C19 inhib -6 and CYP2C19 act 1.1.
O=C(/C=C\Nc1ccccn1)c1ccccc1 was read as CYP2C9 inh 38, CD11b adhes enh -4, Mac1 fbg inh 17, CYP2C9 activ 0.6, CYP2C19 inhib 79* and CYP2C19 act 0.2.
For COc1ccc(CC(=O)Nc2c3c(nn2-c2cccc(Cl)c2)CS(=O)(=O)C3)cc1 the results were CYP2C9 inh 28, CD11b adhes enh 0, Mac1 fbg inh -8, CYP2C9 activ 0.7, CYP2C19 inhib 38 and CYP2C19 act 0.6.
Screening Cc1ccc(Cn2nnc3c(=O)[nH]c(C4CCN(C(=O)Cc5cccs5)CC4)nc32)cc1 returned CYP2C9 inh 89*, CD11b adhes enh -3, Mac1 fbg inh 0, CYP2C9 activ 0.1, CYP2C19 inhib 48 and CYP2C19 act 0.5.
For CCCC(=O)Nc1ccccc1N1CCN(C(=O)C(C)C)CC1 the results were CYP2C9 inh -20, CD11b adhes enh -1, Mac1 fbg inh 8, CYP2C9 activ 1.2, CYP2C19 inhib -5 and CYP2C19 act 1.1.
Cc1ccccc1NS(=O)(=O)c1ccc(OCC(=O)N2CCCCC2)cc1 was read as CYP2C9 inh 2, CD11b adhes enh 3, Mac1 fbg inh -5, CYP2C9 activ 1, CYP2C19 inhib 22 and CYP2C19 act 0.8.
Cc1cccc(C(=O)N2CCC(n3nnc4cc(F)ccc43)CC2)c1 was read as CYP2C9 inh 82*, CD11b adhes enh 9, Mac1 fbg inh 4, CYP2C9 activ 0.2, CYP2C19 inhib 84* and CYP2C19 act 0.2.
For CCC(c1nnnn1Cc1ccc(F)cc1)N(CCCO)Cc1cc2cc3c(cc2[nH]c1=O)OCO3 (stereo unspecified) the results were CYP2C9 inh 12, CD11b adhes enh 6, Mac1 fbg inh -16, CYP2C9 activ 0.9, CYP2C19 inhib 55* and CYP2C19 act 0.4.
For CCCC1C(C(=O)OCC)=C(C)NC(C)=C1C(=O)OCC the results were CYP2C9 inh 68*, CD11b adhes enh 0, Mac1 fbg inh -18, CYP2C9 activ 0.3, CYP2C19 inhib 94* and CYP2C19 act 0.1.
CC1(C)CC(=O)c2cc(OCC(=O)NCCCN3CCN(c4ccc(F)cc4)CC3)ccc2O1 was read as CYP2C9 inh 14, CD11b adhes enh -4, Mac1 fbg inh 16, CYP2C9 activ 0.9, CYP2C19 inhib 8 and CYP2C19 act 0.9.
For CS(=O)(=O)N1CCN(C(=O)c2ccc(-c3ccccc3)cc2)CC1 the results were CYP2C9 inh -15, CD11b adhes enh 0, Mac1 fbg inh 4, CYP2C9 activ 1.2, CYP2C19 inhib -16 and CYP2C19 act 1.2.
For CN(C)c1ccc(C(=O)OCc2ccc(Br)cc2)cc1 the results were CYP2C9 inh 12, CD11b adhes enh 0, Mac1 fbg inh 5, CYP2C9 activ 0.9, CYP2C19 inhib 48 and CYP2C19 act 0.5.
For CCSC1=C(C#N)C(c2cccc(O)c2)CC(=O)N1 (stereo unspecified) the results were CYP2C9 inh -2, CD11b adhes enh 0, Mac1 fbg inh -6, CYP2C9 activ 1, CYP2C19 inhib 11 and CYP2C19 act 0.9.
Screening Cc1ccc(NC(=O)N2C(=O)C3(OCCO3)c3ccccc32)cc1 returned CYP2C9 inh -4, CD11b adhes enh 0, Mac1 fbg inh -17, CYP2C9 activ 1, CYP2C19 inhib 60* and CYP2C19 act 0.4.
`Cn1nnnc1SCCNCc1cccnc1` gave CYP2C9 inh 29, CD11b adhes enh -3, Mac1 fbg inh -2, CYP2C9 activ 0.7, CYP2C19 inhib 18 and CYP2C19 act 0.8.
`COc1ccc(N(C(=O)c2ccc(Br)o2)C2C=CS(=O)(=O)C2)cc1` (stereo unspecified) gave CYP2C9 inh 11, CD11b adhes enh 0, Mac1 fbg inh 24, CYP2C9 activ 0.9, CYP2C19 inhib 38 and CYP2C19 act 0.6.
For CCOC(=O)C1CCCN(C(=O)COC(=O)C2=COCCO2)C1 (stereo unspecified) the results were CYP2C9 inh -15, CD11b adhes enh -3, Mac1 fbg inh -3, CYP2C9 activ 1.1, CYP2C19 inhib 25 and CYP2C19 act 0.8.
Screening N#CCCn1cc(/C=N/NC(=O)c2ccncc2)c(-c2ccc(F)cc2)n1 returned CD11b adhes enh 14 and Mac1 fbg inh -6.
CCOc1ccc2nc(SCC(=O)N(C)C)[nH]c2c1 was read as CYP2C9 inh 14, CD11b adhes enh -1, Mac1 fbg inh -8, CYP2C9 activ 0.9, CYP2C19 inhib 19 and CYP2C19 act 0.8.
COc1ccc(O)c(-c2[nH]ncc2C(=O)c2ccccc2)c1 was read as CYP2C9 inh 64*, CD11b adhes enh -1, Mac1 fbg inh 0, CYP2C9 activ 0.4, CYP2C19 inhib 81* and CYP2C19 act 0.2.
